Screening data from PubChem.
This is one part of a sample in which hits are shown more often than they occur.
ClpP mod = qHTS Assay for Activators of ClpP; Potency, µM (titrated, usually from 57.5 µM), inactives show top-dose activity change, negative = active; 340,000 tested, 1.9% active; purified B. subtilis ClpP, FRET peptide cleavage, 20 min; AID 651965, 2013; active = well fitted falling curve with a large enough effect; inconclusive = small, poorly fitted or top-dose-only effect; inactive = no such curve, though single readings can be large or run the other way; also: the source files actives as falling curves though it sought activators and does not explain the sign; nearly all actives have a fitted effect of over 65% in size
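Buffer: 100 mM Tris/HCl pH8, 100 mM KCl, 0.05% low protease BSA, 2.5% glycerol, 0.01% Tween-20. ClpP 10 microg/mL final; 20 min RT; delta FRET normalized to ADEP and DMSO controls.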
Eya2 inh = Eya2 (human) phosphatase inhibition. recombinant Eya2, OMFP fluorescence dephosphorylation (OMFP is methylfluorescein phosphate). 330,000 tested, 0.006% active. Potency, µM (top dose mostly 76.9 µM), for the others: top-dose activity, negative = inhibition, usual class: inhibitors; also: % is scaled to controls: 0 for no effect and ±100 for the full control effect
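Eya2 (0.2 uM) preincubated 10 min at ambient with compound, then OMFP substrate added at 50 uM; 10 min reaction in 50 mM HEPES pH 7.5, 50 mM NaCl, 5 uM MgCl2, 0.05% BSA, 1 mM DTT. Fluorescence read at Ex 485/Em 525 nm.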
USP2a inh = blocks human ubiquitin-specific protease USP2a. USP2 core, Ub-CHOP2 coupled fluorogenic reporter, 485/531. Potency, µM (series often up to 38.3 µM), inactives show at the top dose activity change, negative = inhibition, actives largely listed as inhibitors. 330,000 tested, 0.01% active;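 also: plate controls were DMSO wells for no effect and full inhibition by NEM control for full effect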
Target sequence (O75604 whole entry, looked up): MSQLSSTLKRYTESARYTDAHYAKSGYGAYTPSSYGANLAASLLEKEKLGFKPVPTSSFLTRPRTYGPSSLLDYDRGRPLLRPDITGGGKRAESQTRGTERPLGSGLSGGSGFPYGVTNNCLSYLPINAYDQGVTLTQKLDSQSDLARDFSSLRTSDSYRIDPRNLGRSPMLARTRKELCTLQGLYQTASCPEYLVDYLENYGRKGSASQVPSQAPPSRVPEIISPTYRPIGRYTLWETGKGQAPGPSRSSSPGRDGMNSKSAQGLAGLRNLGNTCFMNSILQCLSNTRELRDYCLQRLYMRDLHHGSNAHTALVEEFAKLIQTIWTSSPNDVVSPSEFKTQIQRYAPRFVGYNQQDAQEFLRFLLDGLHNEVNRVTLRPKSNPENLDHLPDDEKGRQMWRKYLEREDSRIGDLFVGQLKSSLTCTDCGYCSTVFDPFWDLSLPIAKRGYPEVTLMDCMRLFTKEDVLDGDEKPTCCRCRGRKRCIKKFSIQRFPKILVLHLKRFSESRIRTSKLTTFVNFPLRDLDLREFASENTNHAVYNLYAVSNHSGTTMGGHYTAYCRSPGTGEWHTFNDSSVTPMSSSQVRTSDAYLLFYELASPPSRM
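Deubiquitinase activity read as fluorescence (485/531 nm) after Ub-CHOP2 cleavage activates the enterokinase reporter on its substrate; USP2 core 10nM, Ub-CHOP2 and substrate 25nM each, 30min compound preincubation then 60min RT; data normalized to NEM, curves fitted.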
GALK inh = blocks human galactokinase activity; P51570; Purified GALK, Kinase-Glo residual ATP luminescence; Potency, µM (series often up to 57.5 µM), without a hit: at the highest dose activity change, negative = inhibition, actives largely listed as inhibitors; 270,000 tested, 0.007% active; AID 1868; also: % is scaled to controls: 0 for no effect and ±100 for the full control effect
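Kinase-Glo Plus luminescence measured ATP left after a 1 h room-temperature reaction. The reaction used 5 nM GALK, 100 uM galactose and 35 uM ATP at pH 8.0 (20 mM HEPES, 5 mM MgCl2, 60 mM NaCl, 1 mM DTT, 0.01% BSA).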
Numbers without * were called inactive. Unless noted, calls follow the shape of the dose curve; as a rule, active = well fitted inhibition curve with a large enough effect; inconclusive = small, poorly fitted or top-dose-only effect, or effect the other way; inactive = flat fitted curve, though single readings scatter. Potency is read from the fitted curve at half-maximal effect.

How did CC(C)c1ccc(C2NC(=O)NC3=C2CCc2ccccc23)cc1 (stereo not given) do in these assays?
ClpP mod: 28µM*; Eya2 inh: 11%; USP2a inh: 3%; GALK inh: 1%

How did COc1c(N2CCN(C(=S)Nc3ccccc3)C(C)C2)c(F)cc2c(=O)c(C(=O)O)cn(C3CC3)c12 (stereo not given) do in these assays?
Eya2 inh: 2%; USP2a inh: -2%; GALK inh: -2%

Results for CCOC(=O)Cc1c(C)nc2c(C#N)c[nH]n2c1=O ?
ClpP mod: inconclusive; Eya2 inh: 3%; USP2a inh: 0%; GALK inh: 6%

What do the screens show for `CC(C)Cn1cc(C(=O)N2CCOCC2)c2c3ccccc3n(C)c2c1=O`?
ClpP mod: 16µM*; Eya2 inh: -1%; USP2a inh: 3%; GALK inh: 2%

What do the screens show for `O=C(COc1cccc(F)c1)N1c2ccccc2Sc2ccccc21`?
ClpP mod: 1%; Eya2 inh: 1%; USP2a inh: 0%; GALK inh: 3%

How did N#Cc1c(/N=C/c2ccccc2)oc(-c2ccccc2)c1-c1ccccc1 do in these assays?
ClpP mod: 35µM*; Eya2 inh: 4%; USP2a inh: -1%; GALK inh: -2%

How did COc1cc(-c2nnc(-c3cccs3)o2)cc(OC)c1OC do in these assays?
ClpP mod: inconclusive; Eya2 inh: 26%; USP2a inh: 5%; GALK inh: 3%

How did COc1nc(=O)n(C2OC(CO)C(O)C2O)cc1C (stereo not given) do in these assays?
ClpP mod: 35µM*

What do the screens show for `Cc1cc(C(F)(F)F)c(C#N)c(N2CCOCC2)n1`?
ClpP mod: -3%; Eya2 inh: 25%; USP2a inh: -5%; GALK inh: -1%

How did CC1CCN(C(=O)Cn2c(-c3cccs3)cc3cc(Cl)ccc32)CC1 do in these assays?
ClpP mod: 35µM*

Results for CCOC(=O)C1CCCN(C(=O)/C=C/c2ccc(Cl)cc2)C1 (stereo not given) ?
ClpP mod: 0%; Eya2 inh: 0%; USP2a inh: 1%; GALK inh: 10%

What do the screens show for `COc1ccc(-c2ccc(CCC(=O)O)n2CC2CCCO2)cc1` (stereo not given)?
Eya2 inh: 10%; USP2a inh: -2%; GALK inh: 2%

What do the screens show for `O=C(Cc1ccccc1)NCCCNC(=O)Cc1ccccc1`?
ClpP mod: 28µM*

Results for COC(=O)c1sccc1NC(=O)Nc1ccc(C)c(C)c1 ?
ClpP mod: -14%; Eya2 inh: -2%; USP2a inh: -1%; GALK inh: 8%

Results for Nc1c(S(=O)(=O)c2ccccc2)c2nc3ccccc3nc2n1CCN1CCOCC1 ?
ClpP mod: 4%; Eya2 inh: -24%; USP2a inh: 0%

How did O=C(/C=C/c1c(F)cccc1Cl)NCc1ccco1 do in these assays?
ClpP mod: 10µM*; Eya2 inh: 5%; USP2a inh: -1%; GALK inh: 0%

Results for O=C(NCCc1ccccc1)c1cnc2sc(N3CCOCC3)nn2c1=O ?
ClpP mod: 10µM*

How did c1csc(Cn2c(-c3cccs3)nc3ccccc32)c1 do in these assays?
ClpP mod: 32µM*; Eya2 inh: -8%; USP2a inh: -5%; GALK inh: 0%

What do the screens show for `COc1ccccc1OCCNC(=O)c1ccc(C)c(S(=O)(=O)N2CCOCC2)c1`?
ClpP mod: -2%; Eya2 inh: 12%; USP2a inh: 0%

What do the screens show for `O=C(NCC1CCCO1)C(c1cccs1)N(Cc1ccccc1Cl)C(=O)c1ccc(-c2ccccc2)[nH]1` (stereo not given)?
ClpP mod: 32µM*; Eya2 inh: -9%; USP2a inh: -11%; GALK inh: 0%

What do the screens show for `CCCCOCCCNc1ncnc2c1[nH]c1ccccc12`?
ClpP mod: 28µM*; Eya2 inh: -34%; USP2a inh: 3%; GALK inh: 3%

What do the screens show for `Cc1ccc(C)c(S(=O)(=O)Nc2ccccc2C(=O)Nc2ccc(S(=O)(=O)Nc3ncccn3)cc2)c1`?
ClpP mod: 25µM*; Eya2 inh: -6%; USP2a inh: -2%; GALK inh: 0%

Results for CCc1ccc(S(=O)(=O)c2cn(C)c3cc(N4CCCC4)c(F)cc3c2=O)cc1 ?
ClpP mod: -29%
